Screening results: PubChem BioAssay, several laboratories
Hits are enriched below; roughly 4.5% of the tested compounds scored in any of these assays.
Gli-Sufu block: Gli-Sufu pathway antagonism | Sufu-KO-LIGHT fibroblasts, Gli luciferase reporter luminescence | inhibition, % at 5 µM | 0.74% of 340,000 active;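 active = inhibition above about 55%, limit read from the data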
Jurkat NFkB inh: inhibitors of the PMA/ionomycin-induced NF-kB reporter in Jurkat cells. PMA/ionomycin-induced NF-kB luciferase reporter, luminescence. inhibition, % at 4 µM. 0.53% of 330,000 active. AID 435003; in the data active = inhibition above about 50%
CSC inhib: cancer stem cell inhibition | 1.1% of 300,000 active | AID 2717 | inhibition, % at 7.5 µM | cancer stem cell-like cells viability, luminescence; in the data active = inhibition above about 75%; inconclusive = no clear call, values can overlap the other calls; tested in HMLE shEcad cells
Mdm2 MdmX PPI: inhibitors of human Mdm2/MdmX interaction. 3% of 330,000 active. inhibition, % at 8 µM. SaOS-2 split-luciferase Mdm2/MdmX complementation, luminescence. O15151+Q00987;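 active = inhibition of at least 50% at 8 µM in the primary screen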
Target sequence (O15151 whole entry, looked up): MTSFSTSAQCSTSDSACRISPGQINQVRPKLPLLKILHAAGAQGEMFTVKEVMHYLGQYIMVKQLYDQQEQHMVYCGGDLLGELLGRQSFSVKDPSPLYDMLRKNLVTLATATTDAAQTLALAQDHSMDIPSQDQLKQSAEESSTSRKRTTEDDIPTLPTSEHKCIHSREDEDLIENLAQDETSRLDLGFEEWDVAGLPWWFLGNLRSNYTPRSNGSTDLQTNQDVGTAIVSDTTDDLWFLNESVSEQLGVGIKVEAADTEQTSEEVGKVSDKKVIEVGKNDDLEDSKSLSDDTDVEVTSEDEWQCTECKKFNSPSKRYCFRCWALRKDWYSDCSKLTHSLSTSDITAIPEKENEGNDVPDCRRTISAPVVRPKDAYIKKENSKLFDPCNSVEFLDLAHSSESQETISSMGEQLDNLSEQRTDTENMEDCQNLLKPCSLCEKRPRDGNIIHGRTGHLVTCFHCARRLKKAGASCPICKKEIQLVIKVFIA
Target sequence (Q00987 whole entry, looked up): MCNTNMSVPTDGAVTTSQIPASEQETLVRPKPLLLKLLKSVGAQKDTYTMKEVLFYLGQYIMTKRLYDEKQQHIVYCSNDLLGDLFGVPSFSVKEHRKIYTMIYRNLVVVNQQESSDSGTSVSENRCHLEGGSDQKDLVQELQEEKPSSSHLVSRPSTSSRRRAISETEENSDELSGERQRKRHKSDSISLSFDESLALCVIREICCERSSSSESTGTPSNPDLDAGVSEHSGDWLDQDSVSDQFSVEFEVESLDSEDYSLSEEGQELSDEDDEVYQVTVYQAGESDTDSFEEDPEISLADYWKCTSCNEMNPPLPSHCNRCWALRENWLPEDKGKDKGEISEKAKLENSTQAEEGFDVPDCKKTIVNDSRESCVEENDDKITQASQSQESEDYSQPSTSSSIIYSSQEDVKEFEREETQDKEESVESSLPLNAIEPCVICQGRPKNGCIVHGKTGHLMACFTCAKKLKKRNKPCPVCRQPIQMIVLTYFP
aSyn UTR inh: 5' untranslated region of α-synuclein, MLPCN primary screen; alpha-synuclein 5'UTR reporter, inhibitor activity; inhibition, % (tested at 7.5 µM); AID 1813; 0.82% of 300,000 active; in the data active = inhibition above about 60%; inconclusive = no clear call, values can overlap the other calls;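 also: H4 neuroglioblastoma cells stably carrying SNCA 5'UTR luciferase fusion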
697 NFkB inh: lowers PMA/ionomycin-induced NF-kB signal in 697 B cells | inhibition, % at 4 µM | AID 435022 | 697 B-cell NF-kB luciferase reporter, 16 h | 0.33% of 330,000 active; in the data active = inhibition above about 35%
Mdm2-MdmX conf: confirmation of human Mdm2/MdmX interaction inhibitors; Mdm2-MdmX binding, luminescent assay; shares compounds with Mdm2 MdmX PPI; AID 489028; inhibition, % at 8 µM; 55% of 10,000 active; in the data active = inhibition above about 40%
FLuc counter: full-length luciferase inhibition in Mdm2/MdmX counter-screen. SaOS-2 full-length luciferase counterscreen, luminescence. shares compounds with Mdm2 MdmX PPI. inhibition, % at 8 µM. 77% of 6,200 active;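 active = mean inhibition at 8 µM reaching about 37%, which flags the compound as non-specific, limit read from the data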;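 also: p53-null SaOS-2 cells with luciferase driven by a doxycycline-inducible promoter; compound on cells about two nights before reading with doxycycline added after day one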
Of the large screens only hits and unclear results are named; the others gave an inactive call (follow-up assays come after a bar, where shown).

COc1cccc(/C=N/NC(=O)c2[nH]c(C)c(C(=O)N/N=C/c3cccc(OC)c3)c2C)c1	none
COc1ccc(/C=C/C(=O)Nc2ccccc2C(=O)O)cc1OC	Mdm2 MdmX PPI 62 | Mdm2-MdmX conf 76 | FLuc counter 131
COc1ccc(C(=O)C(CN2CCCC2)c2ccccc2)cc1 (centres undefined)	CSC inhib 86, Mdm2 MdmX PPI 99 | Mdm2-MdmX conf 64 | FLuc counter inactive
N/C(=N\OC(=O)Cc1cccc2ccccc12)c1ccccn1	none
COc1ccc(/C=C2\SC(=S)N(CCCCCC(=O)Nc3cc(C)on3)C2=O)cc1OC	Mdm2 MdmX PPI 65.7 | Mdm2-MdmX conf inactive
N#CCc1ccccc1C(=O)OCC(=O)N(Cc1ccccc1)Cc1ccccc1	none (no result: aSyn UTR inh)
Cc1c(C(=O)C(=O)N2CCN(C)CC2)c2ccccc2n1C	none
COc1cccc(-c2csc(N3CCN(C(=S)Nc4ccccc4C)CC3)n2)c1	none
C=CC[C@H](CC(=O)N(CCO)Cc1ccccc1)C(=O)N[C@@H](C)COC(=O)[C@@H](CC=C)Cc1ccc(F)cc1	none (no result: aSyn UTR inh)
CCC(C)N(CCNC(=O)c1ccc2c(c1)NC(=O)c1ccccc1S2)C1CCCCC1 (centres undefined)	Mdm2 MdmX PPI 67 | Mdm2-MdmX conf 48 | FLuc counter 56
C[C@@H]1CN([C@@H](C)CO)C(=O)c2cc(NS(C)(=O)=O)ccc2O[C@H]1CN(C)Cc1ccc(Oc2ccccc2)cc1	none (no result: Gli-Sufu block, aSyn UTR inh)
COc1ccc(Nc2ncc(C(=O)N3CCC(C(N)=O)CC3)c3ccccc23)cc1	none
O=S(=O)(NC(CO)Cc1ccccc1)c1ccc(Br)cc1F (centres undefined)	none (no result: Jurkat NFkB inh, CSC inhib, Mdm2 MdmX PPI, aSyn UTR inh, 697 NFkB inh)
CC(Sc1ncc(C(F)(F)F)cc1Cl)C(=O)NCC1CCCO1 (centres undefined)	none (no result: aSyn UTR inh)
CCOc1ccccc1N1CCN(c2nc3ccccc3nc2C(C#N)C(=O)OC)CC1 (centres undefined)	Mdm2 MdmX PPI 71 | Mdm2-MdmX conf inactive
Cc1nc(N2CCN(c3ccccn3)CC2)c2c(C)c(C(=O)Nc3c(C)cc(Br)cc3C)sc2n1	Mdm2 MdmX PPI 59 | Mdm2-MdmX conf inactive
C[C@@H]1CC=C[C@@H]2[C@H]1C(=O)N(Cc1ccccc1)[C@H]2c1ccccc1Br	none (no result: Jurkat NFkB inh, CSC inhib, aSyn UTR inh)
COC(=O)CN=Cc1c(C)[nH]n(-c2ccccc2)c1=O	none
COc1ccc(NC(C)C(=O)Nc2cc(C(F)(F)F)ccc2N2CCOCC2)c(OC)c1 (centres undefined)	Mdm2 MdmX PPI 57.2 | Mdm2-MdmX conf inactive
CCC1(C)CC2(CCCN(CCC(=O)c3ccccc3)C2)CCO1 (centres undefined)	none
CCOc1ccccc1Nc1nnc(SCC(=O)NC(=O)c2cccn2C)s1	none
CCOC(=O)C(C)N1C(=O)S/C(=C/c2ccc3c(c2)n(C)c(=O)n3C)C1=O (centres undefined)	Mdm2 MdmX PPI 51 | Mdm2-MdmX conf inactive
COC(=O)C1=C(C)N(Cc2ccccc2)C(=NCCc2ccccn2)N[C@H]1c1cccc(C(F)(F)F)c1	Mdm2 MdmX PPI 81 (no result: aSyn UTR inh) | Mdm2-MdmX conf 51 | FLuc counter 59
CCN(CC)S(=O)(=O)c1cccc(C(=O)N/N=C/c2ccc(O)c(O)c2O)c1	none (no result: Jurkat NFkB inh, Mdm2 MdmX PPI, aSyn UTR inh, 697 NFkB inh)
CNc1nc2c(-c3ccc(Cl)cc3)nnn2c2ccccc12	Mdm2 MdmX PPI 60.6 | Mdm2-MdmX conf 42.2 | FLuc counter 68.7
COc1ccc(Oc2ccc(/C=C/C(=O)c3ccc(O)cc3)cc2[N+](=O)[O-])cc1	CSC inhib 94, Mdm2 MdmX PPI 98 | Mdm2-MdmX conf inactive
O=C(NCc1ccc2c(c1)OCO2)c1ccccc1Cl	none
CC1=C(C(=O)OCc2ccc3c(c2)OCO3)C(c2cccc([N+](=O)[O-])c2)NC(=O)N1 (centres undefined)	none | Mdm2-MdmX conf 70.0 | FLuc counter 45.3
Brc1ccc(/C=N/Nc2ccc3ccccc3n2)cc1	none
Cc1cc(OCCn2cc(/C(N)=N/O)c3ccccc32)ccc1Cl	none
COc1ccc(N/C=C/C(=O)c2sc(-c3ccccc3)nc2C)cc1	Mdm2 MdmX PPI 59 | Mdm2-MdmX conf inactive | FLuc counter 98
CSc1ccc(/C=C(\NC(=O)c2ccco2)C(=O)N2CCCCC2)cc1	none
COc1ccc(CC(=O)Nc2cc(C)c3c(=O)oc4ccccc4c3n2)cc1	none
CCOC(=O)c1sc2ncn(CC(=O)Nc3cc(C)on3)c(=O)c2c1C	Mdm2 MdmX PPI 55 (no result: CSC inhib, aSyn UTR inh) | Mdm2-MdmX conf inactive
CC(=O)Nc1ccc(NC(=O)C(Cc2ccccc2)NC(=O)C2CCC(C)CC2)cc1 (centres undefined)	none
C=CC[C@@H](CC(=O)N(CCO)Cc1ccccc1)C(=O)N[C@H](COC(=O)[C@@H](CC=C)Cc1ccc(F)cc1)Cc1ccccc1	Mdm2 MdmX PPI 70.2 (no result: aSyn UTR inh) | Mdm2-MdmX conf inactive
COC(=O)C1=C(C)N(Cc2ccccc2)C(=NCC(C)C)N[C@H]1c1cccc(F)c1	Mdm2 MdmX PPI 79 (no result: CSC inhib, aSyn UTR inh) | Mdm2-MdmX conf 45 | FLuc counter 45
CC(=O)c1ccc(C(=O)Nc2ccc(N3CCOCC3)cc2)cc1	none
CCCCn1c(NC(=O)c2ccccc2Cl)c(C#N)c2nc3ccccc3nc21	Mdm2 MdmX PPI 58 | Mdm2-MdmX conf inactive
O=C(COc1ccccc1[N+](=O)[O-])Nc1ccc(NC(=O)c2cc3ccccc3o2)cc1	Mdm2 MdmX PPI 54.2 | Mdm2-MdmX conf inactive | FLuc counter 71.0
CCOC(=O)c1c(NC(=O)CSc2nnc(-c3c[nH]c4ccccc34)n2CCOC)sc2c1CCCCC2	Mdm2 MdmX PPI 56 | Mdm2-MdmX conf inactive
COc1ccc(-c2csc(NC(=S)NC(=O)c3ccc4ccccc4c3)n2)cc1OC	Mdm2 MdmX PPI 78.0 | Mdm2-MdmX conf inactive
O=C1Nc2cc(Cl)c(Cl)cc2N(O)N1c1ccc(Cl)c(Cl)c1	none
COc1ccc(C(=O)O/N=C(\N)Cc2ccc(Cl)cc2)cc1OC	Mdm2 MdmX PPI 100 | Mdm2-MdmX conf 93 | FLuc counter 42
O=C(Nc1cccc(C(F)(F)F)c1)/C(=C/c1ccco1)NC(=O)c1cccs1	none
CC(=O)NC(c1ccc(C)cc1)c1cc(Cl)c2cccnc2c1O (centres undefined)	Mdm2 MdmX PPI 87, aSyn UTR inh inconclusive | Mdm2-MdmX conf 77 | FLuc counter inactive
C=CCN1C(=O)/C(=C2/Sc3ccc(OC)cc3N2C)SC1=Nc1ccccc1	none
COc1cccc(C2C3=C(N=c4s/c(=C\c5ccc(O)cc5)c(=O)n42)c2ccccc2CC3)c1OC (centres undefined)	none
